Screening results as filed in PubChem.
FBPA Giardia inh: blocks Giardia fructose-bisphosphate aldolase activity. Potency, µM (top dose mostly 59.6 µM), usual class: inhibitors. actives 0.71% (n = 290,000). AID 2451. purified Giardia FBPA; also: nearly all actives have a fitted effect of over 55% in size
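40 nM FBPA preincubated 10 min at RT with compound (up to 57.5 uM final), then substrate plus GAPDH/TPI/NAD/arsenate coupling and diaphorase/resazurin added. Fluorescence read after 20 min at RT, 525/598 nm.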
CHX counter: counter-screen for Shiga toxin inhibitors: cycloheximide protein synthesis inhibition; cell reporter, cycloheximide protein synthesis inhibition counterscreen; max response, %; actives 12% (n = 300,000); in the data active = max response mostly above about 13%, no sharp cut-off; inactive = mostly below about 14%; also: read at 38.3 µM for the half of the compounds with a filed dose
LmPK inh: inhibitors of Leishmania mexicana pyruvate kinase | Q27686 | Potency, µM (doses to about 57.5 µM), hits mostly inhibitors | purified LmPK, Kinase-Glo ATP luminescence, 1 h | actives 0.37% (n = 290,000)
Target sequence (Q27686 whole entry, looked up): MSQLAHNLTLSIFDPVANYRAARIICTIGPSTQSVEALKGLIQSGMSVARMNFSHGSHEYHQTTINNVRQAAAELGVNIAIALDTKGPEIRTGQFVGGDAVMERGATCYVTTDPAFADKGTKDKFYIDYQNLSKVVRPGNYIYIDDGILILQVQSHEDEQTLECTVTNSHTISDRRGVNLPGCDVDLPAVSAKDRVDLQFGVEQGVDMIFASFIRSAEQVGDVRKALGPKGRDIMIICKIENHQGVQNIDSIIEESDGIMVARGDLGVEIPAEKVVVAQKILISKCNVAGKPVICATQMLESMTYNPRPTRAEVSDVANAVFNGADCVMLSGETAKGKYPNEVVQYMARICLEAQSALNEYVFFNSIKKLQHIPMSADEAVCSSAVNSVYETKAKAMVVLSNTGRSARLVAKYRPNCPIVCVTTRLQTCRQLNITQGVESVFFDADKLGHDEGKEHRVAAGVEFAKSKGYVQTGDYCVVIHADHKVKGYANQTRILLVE
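qHTS format; LmPK 0.1 nM; substrates PEP 0.5 mM and ADP 0.1 mM. One-hour room-temperature incubation, then coupled luciferase luminescence; 0.5 nM enzyme wells mark activation.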
NS1 function inh: blocks influenza NS1 protein function. actives 0.4% (n = 270,000). Potency, µM (top dose mostly 46.1 µM). AID 2326; calls by dose curve; also: actives are rising curves; nearly all actives have a fitted effect of over 50% in size
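Growth recovery, yeast-based: influenza A NS1 expressed in S. cerevisiae causes slow growth, and suppressors are detected by OD600. The parent strain without NS1 is used as positive control.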
Shiga inhibitor: inhibitors of Shiga toxin in Vero cells; inhibition, % at 38.7 µM; Vero cells, Shiga toxin protein synthesis inhibition reporter; AID 2315; actives 9.2% (n = 290,000); in the data active = inhibition mostly above about 28%, no sharp cut-off; inactive = mostly below about 43%
Each line names hits and unclear results; the compound was inactive in the other large screens. In the library only some 14% were active in any assay of this set; here they are far more common. Unless noted, calls follow the shape of the dose curve; as a rule, active = well fitted curve in the direction sought with a large enough effect; inconclusive = small, poorly fitted or top-dose-only effect, or another doubt; inactive = no such curve, though single readings can be large; an effect the other way counts as inactive or inconclusive.

Cc1ccsc1/C=N\NC(=O)c1cc(C(C)(C)C)[nH]n1	CHX counter 24, Shiga inhibitor 104
Cc1cc(=O)oc2cc(OCC(=O)N3CCC(O)CC3)c(Cl)cc12	none (no result: FBPA Giardia inh)
Cc1ccc(OCc2nc(-c3ccccn3)no2)c(Br)c1	LmPK inh 16µM
COc1ccc(C=C2c3ccccc3C(=O)c3ccccc32)c(OC)c1	none
COc1ccc(O)c(CNc2ccccc2F)c1	none (no result: NS1 function inh)
NS(=O)(=O)c1ccc(Nc2nc(-c3ccc4ccccc4c3)cs2)cc1	none
CC(C)(C)C(=O)CC(=O)Nc1ccc(Cl)c(N)c1	CHX counter 47, Shiga inhibitor 167
COC(=O)c1ccc(N/C=C/C(=O)c2ccccc2)cc1	CHX counter 43.2, Shiga inhibitor 47.8
COCc1c(C(=O)NC2CCCCCC2)oc2ccccc12	CHX counter 22, Shiga inhibitor 62
Cc1nnc(SCC(=O)Nc2ccc3c(c2)OCCO3)n1CC1CCCO1 (stereo unspecified)	CHX counter 7.4, Shiga inhibitor 30
O=C(c1cc(COc2ccc3ncccc3c2)on1)N1CCCC1	CHX counter 32.9, Shiga inhibitor 39.6 (no result: FBPA Giardia inh)
Cn1c(C(=O)N2COCC2(C)C)cc2c(=O)n3ccccc3nc21	CHX counter 35, Shiga inhibitor 75
CCOC(=O)c1c(-c2ccc(C)cc2)csc1NC(=O)C1CCCO1 (stereo unspecified)	none
CC(=O)Oc1ccc2c(=O)c(-c3nc4ccccc4s3)coc2c1	CHX counter 59.8, Shiga inhibitor 94.8 (no result: NS1 function inh)
Cc1cc([N+](=O)[O-])nn1CC(=O)N(C)C1CCCCC1	none
CC1CCC/C(=C\Nc2ccc(O)cc2)C1=O (stereo unspecified)	FBPA Giardia inh 7.92µM, CHX counter 52.2, Shiga inhibitor 80.5
CCOC(=O)[C@@H]1[C@H]2COc3cc(OC)ccc3[C@@H]2N2C(=O)N(c3ccc(F)cc3)C(=O)[C@]12C	none
COc1ccc(C(=O)Nn2c(C)nc3ccccc3c2=O)c(OC)c1	none
COc1ccc(S(=O)(=O)Nc2cc(OC)cc3cccnc23)cc1	none (no result: LmPK inh, NS1 function inh)
O=C(O)c1cc(Br)ccc1NN=C1CCCCC1	CHX counter 20.5
COc1cccc(CNC(=O)c2csc3c2CCCC3)c1	none (no result: FBPA Giardia inh)
COc1cc(OC)cc(C(=O)NC(=S)NCCc2ccccc2)c1	CHX counter 14.1
CCN(CC)C(=O)Oc1ccc(Cl)c2cccnc12	none
N#CC(C(=O)Nc1ccccc1)=C1CCCCC1	CHX counter 15
O=C(NCc1ccccn1)c1nc(Cn2cc([N+](=O)[O-])cn2)no1	none
Cc1csc(NC(=O)CSc2nnc(-c3ccncc3)o2)n1	CHX counter 16
C=C1CCN(C(CC(C)C)C(=O)Nc2nc3ccc(Cl)cc3s2)S(=O)(=O)c2ccccc21 (stereo unspecified)	none (no result: LmPK inh, NS1 function inh)
CCCN=Cc1sc2ccc(OCC)cc2c1O	CHX counter 41.4, Shiga inhibitor 101.1
Cc1ccc(NC2CCCN(C(=O)c3ccc(-n4ccnc4)cc3)C2)cc1C (stereo unspecified)	none (no result: FBPA Giardia inh)
Cc1ccc(-c2cc(C(=O)N/N=C/c3ccco3)n[nH]2)s1	CHX counter 23
CCCNC(=O)c1oc2ccc3c(c2c1C)C=CC(C)(C)O3	CHX counter 49, Shiga inhibitor 76
NS(=O)(=O)c1ccc(CNC(=O)/C=C/c2c(F)cccc2Cl)cc1	none
CCCc1cc2c(=O)c(-c3ccc4c(c3)OCCO4)coc2cc1OS(C)(=O)=O	CHX counter 56, Shiga inhibitor 45
CCC/C=C(\CCC)C(NS(=O)(=O)c1ccc(C(F)(F)F)cc1)c1ccc(-c2ccccc2)cc1 (stereo unspecified)	none (no result: CHX counter, LmPK inh, NS1 function inh, Shiga inhibitor)
O=S(=O)(Nc1cccc(-c2ccc(N3CCCCCC3)nn2)c1)c1ccc(F)cc1	CHX counter 43, Shiga inhibitor 85
Cc1ccc2c(c1)CCCN2C(=O)c1cc(C)on1	none (no result: FBPA Giardia inh)
CC(=O)O[C@H]1C(=O)[C@@]2(C)C([C@H](OC(=O)c3ccccc3)[C@]3(O)C[C@H](OC(=O)[C@H](O)[C@@H](NC(=O)c4ccccc4)c4ccccc4)C(C)=C1C3(C)C)[C@]1(OC(C)=O)CO[C@@H]1C[C@@H]2OC(=O)[C@H](C)NC(=O)c1ccc(-c2c3ccc(=O)cc-3oc3cc(O)ccc23)c(C(=O)O)c1 (stereo partly specified)	Shiga inhibitor active (no result: LmPK inh, NS1 function inh)
COc1ccc(N2CCN(S(=O)(=O)CCNC(=O)C3CC(=O)N(c4ccccc4)C3)CC2)cc1 (stereo unspecified)	none
Cc1ccccc1CNC(=O)c1ccccc1N(C)S(=O)(=O)c1ccccc1	none (no result: Shiga inhibitor)
Cc1ccccc1Cn1ccc(NC(=O)c2nn3cccnc3c2Cl)n1	CHX counter 22.2
Cc1coc(=N)n1CC(=O)c1ccc(Cl)cc1	none
CC(C)C[C@@H](CC(=O)N[C@H](CC(=O)N[C@@H]1CCCC[C@H]1C(=O)N[C@H](CC(=O)N[C@@H](CCC(=O)O)CC(=O)O)Cc1ccccc1)C(C)C)NC(=O)[C@@H]1CCCC[C@H]1N	none (no result: CHX counter, LmPK inh, NS1 function inh, Shiga inhibitor)
